# Source: ChEMBL document CHEMBL4513216, “Probing the Open Global Health Chemical Diversity Library for Multistage-Active Starting Points for Next-Generation Antimalarials” (ACS Infect Dis, 2020)
# The whole screen tested about 69,000 compounds, of which about 8,600 (12%) showed an effect of 50% or more. Shown is part of a subset that was picked to be rich in strong results.
# System: Plasmodium berghei
# Assay: Screen against P. berghei liver stage (PbLuc), transformed with Luciferase, at 10uM
# Format: functional, HepG2
# Details: tested at 10 uM
row,Compound,INHIBITION [%]
1,N#Cc1ccc(NCCS(=O)(=O)N2CCc3ccccc32)nc1,14
2,Cn1ncc2c1NC(=O)CC2c1ccc(F)cc1 (configuration not stated),3.46
3,CC(=O)N(CCc1ccccc1)CC(=O)NC1(C#N)CC1,-3.39
4,CCc1nccn1CCNC1CCN(c2nc3ccc(Cl)cc3s2)CC1,78.1
5,COCCn1c(=O)n(Cc2ccccc2C)c2cc(C(=O)O)ccc21,29
6,O=S1(=O)NC(C2CCCN(S(=O)(=O)N3CCCC3)C2)=Nc2ccccc21 (configuration not stated),4.535
7,CC(=O)N1N=C(c2ccco2)OC1C(=O)NCCc1ccc(F)cc1 (configuration not stated),-50.8
8,CCN1CC(=O)NCC12CCN(C(=O)c1ccco1)C2 (configuration not stated),1.34
9,O=C(Cn1c(=O)n(Cc2ccco2)c2ncccc21)NC1CC1,39.7
10,Cc1nn(C)cc1-c1cc(C(F)F)nc(NC2CCCCC2)n1,26.9
11,Cc1noc(-c2ccc(N(C)Cc3ccncn3)nc2)n1,26.4
12,COCC(=O)N1CC[C@@H](N2CCN(C)CC2)[C@@H]1Cc1ccccc1,41.6
13,CC(C)=CCN1C[C@@H]2CC[C@H]1CN(C(=O)c1ccc(S(N)(=O)=O)cc1)C2,39.4
14,Cc1cnn(CC2CCCCN2C(=O)c2ccc3c(c2)COC3)c1 (configuration not stated),-18
15,CCc1cccc(NC(=O)N2CCn3cnc(COC)c3C2)c1,-2.35
16,Cn1ccc(C(=O)N2CCCC(c3cc(O)n(C)n3)C2)n1 (configuration not stated),36.4
17,CC(C)=CCN1CCN(CCCc2ccccc2)[C@H]2CS(=O)(=O)C[C@H]21,51.3
18,Cn1nc(COc2cncnc2)c2c1CCN(Cc1ccco1)C2,63.5
19,CCN(CC)CC1CN(Cc2ccco2)Cc2nccn2C1 (configuration not stated),-33.9
20,CCNC(=O)N(C)C(c1cccnc1)C(C)C (configuration not stated),63.5
21,O=C(NCCO)Nc1ccc(Cl)cc1-n1cccc1,-6.91
22,CCn1cc(CNC(=O)CCn2ncc3c(Cl)cccc32)cn1,54.9
23,CCCc1n[nH]c(C2CN(C(=O)c3cncnc3C)CCO2)n1 (configuration not stated),36.1

row,Compound,INHIBITION [%]
1,CN(CC(=O)NC(Cc1ccsc1)c1cccnc1)Cc1cccnc1 (configuration not stated),64.6
2,Cc1nc(CCNC(=O)Nc2cc(C(F)(F)F)c[nH]c2=O)cs1,19.7
3,CC(NC(=O)CSCC#N)c1ccccc1 (configuration not stated),55.5
4,CCCN1CCC(NC(=O)Nc2ccc(OC)c(OC)c2)CC1,-4.46
5,O=C(C1CCOCC1)N1CCCC1c1cncc(CN2CCCC2)n1 (configuration not stated),41.5
6,O=C(Cc1n[nH]c2ccccc12)N1CCCC1Cn1cccn1 (configuration not stated),24
7,Cc1cn2c(n1)CCC(NC(=O)CCCn1cncn1)C2 (configuration not stated),29.2
8,Cc1cnc(N)nc1NCCSCc1[nH]cnc1C,39.1
9,CC(C)C(=O)N1CCC(C)(c2cc[nH]n2)CC1,-16.9
10,Cc1c(C(=O)NCC(C)(C)S(C)(=O)=O)cccc1-c1ccccn1,-53.2
11,CCN1CCCn2c(nc(CNC(=O)c3ccsc3)cc2=O)C1,58
12,O=C1CN(C(=O)OCc2ccccc2)CC(O)CN1Cc1ccco1 (configuration not stated),34.3
13,CC(C)C(O)CNC(=O)Nc1cnn(C(C)C)c1 (configuration not stated),-4.73
14,Cn1cc(CN2CCC3(CCCN(C(=O)c4cscn4)C3)C2)cn1 (configuration not stated),-68.5
15,c1cncc(OC[C@@H]2CCC[C@@]23CNCCO3)c1,-2.27
16,CCCc1nc(CNCC2CCCN2c2cccnn2)no1 (configuration not stated),59
17,COCC1CN(C(=O)Cc2ccccn2)Cc2c1cnn2CC1CC1 (configuration not stated),15.9
18,Cc1ccc(CN2CCc3ncc(CNS(C)(=O)=O)n3CC2)o1,35.1
19,CC(=O)NCCOc1c(Cl)cccc1Cl,22
20,O=C(CNC1CCc2ncnn2C1)N(Cc1cccs1)C1CC1 (configuration not stated),27.7
21,Cc1nc(C)n(CC2CN(CCCOc3ccccc3C)CCO2)n1 (configuration not stated),24.4
22,CS(=O)(=O)c1ccc(NC(=O)NCCC2=CCCCC2)cc1,-165
23,Cc1cn[nH]c1C1CCCCN1C(=O)CCc1c(C)n[nH]c1C (configuration not stated),33.7

row,Compound,INHIBITION [%]
1,Cc1nc(-c2ccsc2)ccc1C(=O)N(C)CC(F)(F)F,-4.12
2,COc1ccc(-c2nnc(SC(C)C(=O)NC3CCCC3)[nH]2)c(OC)c1 (configuration not stated),51.7
3,CCC(=O)N1CCCC(c2ncc3c(n2)CCN(C)C3)C1 (configuration not stated),10
4,Cc1cc(C)n(CC2CN(Cc3cccc(C#N)c3)CCO2)n1 (configuration not stated),-8.11
5,CNc1cncc(C2CCCN2c2cc(C)ncn2)n1 (configuration not stated),52
6,Cc1nn(C)c(N(C)C)c1CNCc1ccc(OCCN(C)C)cc1,27.6
7,COC(=O)CC1CCCCN1CC(=O)Nc1cc(F)ccc1F (configuration not stated),47.2
8,O=C(c1cnc(-c2ccco2)s1)N1CCOc2ncccc21,-40.6
9,CC(C)NC(=O)NCC1(COc2cnccn2)C[C@@H](O)[C@@H](O)C1 (some centres not stated),45.2
10,CCN1CCN(C)C(=O)C12CCN(Cc1csc(C)n1)CC2,-1.28
11,COC(=O)N1CC(C)=C(C)CN1C(=O)Nc1ccc(Cl)c(Cl)c1,-52.3
12,CCOC1CCN(C(=O)NCc2ccc(C(=O)N(C)C(C)C)cc2)CC1,27.6
13,O=C(CC1CC1)N1C[C@@H]2CN(c3ccccc3)C(=O)[C@@H]2C1,-15.9
14,c1ncn(CC2CN(Cc3nc(C4CC4)no3)CCO2)n1 (configuration not stated),-7.31
15,CCOc1ccccc1OC1CCN(C(=O)c2csnn2)CC1,15.3
16,COc1ccccc1C1(CNc2ncc(S(N)(=O)=O)s2)CC1,-10.9
17,Cc1csc(CN2CCn3c(COc4cccnc4)cnc3C2C)n1 (configuration not stated),31.2
18,COCCN(Cc1cccc(OCCO)c1)Cc1ccccc1F,13
19,CCc1cnc(CN(C)C(=O)Nc2cnn(CC3CCCO3)c2)s1 (configuration not stated),51.4
20,Cc1ccc2oc(SCC(=O)NC(C)(C)C)nc2n1,49.1
21,CN(C)C(=O)CN1CCC2(CCN(C(=O)N(C)C)CC2)C1=O,-19.6
22,COc1ccc(-n2cnnc2SCC(=O)N(C)C(C)C)cn1,59.4
23,Cc1n[nH]c(C2CN(C(=O)c3cc4c(s3)CCC4)CCO2)n1 (configuration not stated),0.914

row,Compound,INHIBITION [%]
1,Cc1ccc(CC(=O)N2CCc3nnc(N(C)C)cc3C2)s1,12.85
2,O=C(N[C@@H]1CN(Cc2ccoc2)[C@@H]2CCCO[C@@H]21)C1CC1,11.2
3,CCc1nc(C(=O)N2CCCC2)nn1-c1c(Cl)cccc1Cl,48.4
4,Cc1n[nH]c(C)c1CCC(=O)NCC1CCOc2ccccc2C1 (configuration not stated),49.9
5,CCc1nnc(Nc2cccc(C3CCCN(CC(C)(C)C)C3)n2)s1 (configuration not stated),-34.6
6,CCCOC(=O)N1CCCC(c2nnc(CN3CCOCC3)n2C)C1 (configuration not stated),31.2
7,Cc1ncc(CN2CC[C@@](C)(O)[C@H](Oc3cccc(F)c3)C2)cn1,56
8,Cc1cnc(C(=O)N2CCC3(CC2)CN(c2ccccn2)CCO3)cn1,56.7
9,CCN1CCN(c2ccc(CNC(=O)c3cc(C)on3)cn2)CC1,25.6
10,CC(O)CN(C)c1cc(C(F)(F)F)nc(-c2cccnc2)n1 (configuration not stated),16.6
11,O=S(=O)(c1cccnc1)N1CCN(CC(O)c2ccccc2)CC1 (configuration not stated),83.4
12,Cc1nc(Nc2ccc(Cl)cn2)sc1C(=O)NCCCN1CCCCC1,52.3
13,COc1ccc(C)cc1CCNS(=O)(=O)c1ccc2c(c1)CCC(=O)N2,56.3
14,COc1ccc(C(=O)NCc2cc(N3CCOCC3)ncn2)o1,8.11
15,CN(C)c1ccc(C(O)CNS(=O)(=O)C2CC2)cc1 (configuration not stated),38.1
16,O=C(COC1CCCC1)NCCCn1nc2ccccn2c1=O,-24.6
17,CNC(=O)CS(=O)(=O)Cc1ccc(OC)c(F)c1,52.2
18,Cc1noc(C)c1S(=O)(=O)N(C)Cc1nn(C)c(Cl)c1Cl,15.9
19,COc1cc(C(=O)NS(=O)(=O)c2ccc(C#N)cc2)ccc1C,15.5
20,CC1COCCN1C(=O)COc1cccc(Oc2ccccn2)c1 (configuration not stated),-20.6
21,O=C(NC1CC1)[C@H]1COC[C@H]2CN(c3ncc(F)cn3)C[C@H]21,58.5
22,CN(Cc1ccco1)C1CCC12CCN(C(=O)C1CCOCC1)CC2 (configuration not stated),43.2
23,COc1ccc(NC(=O)N2CCC(c3nnc[nH]3)CC2)cc1C,37.6

row,Compound,INHIBITION [%]
1,Fc1ccc(C(NCc2nnc(-c3ccco3)o2)C2CCC2)cc1 (configuration not stated),82.3
2,CCN(Cc1noc(CC(C)C)n1)Cc1ncccc1C(=O)O,35.9
3,Cc1cc(NC(=O)CN(CC2CCOC2)C2CC2)no1 (configuration not stated),21.5
4,Cc1cc(CCC(N)=O)cc(C2CCCN2Cc2ccccn2)n1 (configuration not stated),18.3
5,NC(=O)C1CCN(C(=O)c2cccc(OCc3cscn3)c2)CC1,17.8
6,Cc1ccc(C(=O)N2CCc3ncnc(-c4cnn(C)c4)c3CC2)cn1,-64.6
7,Cn1c(=O)c2cc(C(=O)NCc3ccncc3)ccc2n(C)c1=O,-4.82
8,COc1ccc(S(=O)(=O)N2CCC[C@@H]3CN(C(=O)C4CC4)C[C@@H]32)cc1F,40.75
9,O=C(NCc1csc(Br)c1)N1CCC(O)CC1,-0.822
10,Cc1nc(-c2ccccc2)n(CC(=O)NC(C)(C)C)n1,16.8
11,O=C1CN(Cc2ccc3ccccc3n2)CCN1C1CCCC1,36
12,Cc1ccc2c(c1)C1(CCNCC1)CC2OCC1CC1 (configuration not stated),-26.5
13,CC(C)n1nc(Cn2cccn2)c2c1CN(C1CCOCC1)C2,-33
14,CCc1ccc(NS(=O)(=O)C=c2[nH]c(=O)n3cccc3c2=O)cc1,-101
15,COc1ccccc1C1=NOC(CC2(C(=O)O)CCOCC2)C1 (configuration not stated),29.2
16,O=C1CCNc2ncc(-c3ccc(Cl)cc3)cc2CN1C1CC1,7.85
17,Cc1cnn(CCNCC(O)COc2ccc(Cl)cc2Cl)c1 (configuration not stated),66.7
18,COc1ccc(C(=O)N2CCN(CCO)CC2)c(F)c1,-61.4
19,CNc1nc2cn(Cc3ccc(Cl)cc3)c(=O)c-2c[nH]1,-14.7
20,Cc1cc(N2CCOC(c3ccc(C(N)=O)cn3)C2)ncn1 (configuration not stated),36.9
